According to PubChem BioAssay (NCI):
This is part of a sample that, as a whole, favours compounds with a hit. Of some 79,000 tested, about 15% had one in any assay. Active and inactive are the calls of the source. Cut-off read from the data, not from the text of the source: active = growth inhibition above about 70%; inactive = the rest.

Tests used:
[1] = NCI Yeast Anticancer Drug Screen. Data for the rad50 strain (AID 155);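 note: 0% = growth of vehicle-only cultures of the same strain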; conditions: S. cerevisiae rad50 strain growth inhibition; at 50.0 µM; hits give high values
Outline: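 Genetically altered yeast (DNA repair pathway); compound treatment; growth inhibition vs vehicle ctrl.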

[2] = NCI Yeast Anticancer Drug Screen. Data for the mec2-1 strain (AID 157); conditions: S. cerevisiae mec2-1 strain, at 50.0 µM, hits give high values
Outline: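 Strain: mec2-1 (DNA repair/cell cycle alteration). Compound exposure, then growth measured; inhibition expressed relative to vehicle.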

[3] = NCI Yeast Anticancer Drug Screen. Data for the sgs1 mgt1 strain (AID 161);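 note: 0% = growth of cultures given vehicle only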; conditions: S. cerevisiae sgs1 mgt1 strain, at 50.0 µM, hits give high values
Outline: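 Inhibition of yeast growth, normalised to vehicle-treated controls, is reported for a strain bearing genetic alterations in DNA damage repair.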

[4] = NCI Yeast Anticancer Drug Screen. Data for the cln2 rad14 strain (AID 165);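 note: 0% = growth equal to vehicle treated cultures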; conditions: S. cerevisiae cln2 rad14 strain, at 50.0 µM, hits give high values
Outline: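 Compounds are applied to the cln2 rad14 yeast strain, and growth is then compared with that of vehicle-treated cultures to give inhibition.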

[5] = NCI Yeast Anticancer Drug Screen. Data for the bub3 strain (AID 167); conditions: S. cerevisiae bub3 mutant strain, at 50.0 µM, hits give high values
Outline: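 Yeast carrying a defined mutation is treated with each compound, and growth is compared with that of vehicle-exposed cells to give inhibition.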

[6] = NCI Yeast Anticancer Drug Screen. Data for the mlh1 rad18 strain (AID 175); conditions: S. cerevisiae mlh1 rad18 strain growth inhibition; at 50.0 µM; hits give high values
Outline: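 Read-out is yeast growth inhibition, calculated against vehicle-only controls. The compound was applied to a strain engineered with DNA damage repair alterations.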

Measured: growth inhibition

O=C(O)c1ccc(/C=N/NC(=S)Nc2cccc3cccnc23)cc1
inactive: [1] 22.1% | [2] 7.4% | [3] 6.6% | [4] 16.4% | [5] 10.2% | [6] -17.1%

CCOC(=O)C1C(C)=CC(=O)CC1CC (stereo unspecified)
inactive: [1] 24.3% | [2] -10.7% | [3] 14.8% | [4] -1.05% | [5] -3.85% | [6] 22.5%

Cc1cc(C)cc(N=Nc2c(N)nc(N)[nH]c2=O)c1
inactive: [1] 4.85% | [2] -10.7% | [3] -49.9% | [4] -11.2% | [5] -3.2% | [6] -7.3%

Oc1ccccc1CNCc1nc2ccccc2[nH]1
inactive: [1] -8.1% | [2] -1.7% | [3] -11.6% | [4] -8.7% | [5] -4.4% | [6] 18.6%

Cc1ccc(/C=C/c2cc(/C=C/c3ccc(C)cc3)c([N+](=O)[O-])cc2[N+](=O)[O-])cc1
inactive: [1] 23.2% | [2] -15.2% | [3] -2.3% | [4] -61.8% | [5] -1.4% | [6] 1.2%

COC(=O)NN1C(C)=C(C(=O)OC)C2(C#N)C(C(=O)OC)=C(C)N(NC(=O)OC)C12N (stereo unspecified)
inactive: [1] -14.4% | [2] -26.6% | [3] -56% | [4] 9.85% | [5] 10.2% | [6] -18.4%

Cc1ccc2c(c1)NC(c1ccc(C(=O)O)cc1)c1cccn1-2 (stereo unspecified)
inactive: [1] 29.7% | [2] 8.95% | [3] 0.45% | [4] 7.7% | [5] 19.3% | [6] 23.2%

CC12C=CC(=O)C=C1CCC1C2C(O)CC2(C)/C(=C\CO)CCC12 (stereo unspecified)
inactive: [1] -4.05% | [2] -1.75% | [3] 6.55% | [4] -15.8% | [5] 60.2% | [6] -3.35%

O=C(Nc1cccc([N+](=O)[O-])c1)C1C(=O)N(c2cccc([N+](=O)[O-])c2)C(=O)/C1=N/O (stereo unspecified)
inactive: [1] -16.8% | [2] -7.4% | [3] -24.8% | [4] -50.4% | [5] 0.1% | [6] -3.5%

O=c1c(SCc2ccccc2Cl)c(SCc2ccccc2Cl)cnn1-c1ccccc1
inactive: [1] 10.7% | [2] -3.05% | [3] 12.6% | [4] 23.4% | [5] 7.15% | [6] 1.45%

O=C1CCCCC1CC1(O)C(=O)NC2CCC(Br)CC21 (stereo unspecified)
inactive: [1] -11.6% | [2] -3.3% | [3] 21.6% | [4] 8.75% | [5] 18.7% | [6] 5.6%

COC(=O)C(C#N)C1NC(=O)c2ccccc21 (stereo unspecified)
inactive: [1] 9.75% | [2] -2.4% | [3] 10.2% | [4] 1.45% | [5] -8.3% | [6] 7.15%

CC1(C)OS2(OC(C)(C)c3ccccc32)c2ccccc21
inactive: [1] -10.2% | [2] 6.85% | [3] 6.5% | [4] 8.75% | [5] 6.3% | [6] 7.65%

O=c1cc([O-])[n+](C2OC(CO)C(O)C2O)c2sccn12 (stereo unspecified)
inactive: [1] 10.2% | [2] 9.2% | [3] 16.6% | [4] -0.5% | [5] -2.55% | [6] -2.8%

C=CCN1C(=O)CS/C1=N\NC(=O)c1c(C)nc2sccn12
inactive: [1] -16.3% | [2] -4.15% | [3] -8.95% | [4] -7.4% | [5] -22.8% | [6] -28.4%

NNC(=O)Cc1c[nH]c2ccccc12
inactive: [1] 7.1% | [2] 9.4% | [3] 5.85% | [4] -7.55% | [5] 6% | [6] 2.25%

CCOC(=O)c1nnsc1NC(=O)Nc1ccc(Cl)cc1
inactive: [1] -5.05% | [2] -21.2% | [3] -3.4% | [4] -6.55% | [5] -44.9% | [6] 10.6%

O=C(NC(=O)c1cc2cc(Br)cc(Br)c2oc1=O)Oc1ccccc1
inactive: [1] 24.9% | [2] 19.4% | [3] 14.1% | [4] 25.4% | [5] -2.55% | [6] 13.1%

CC(Cl)S(N)(=O)=O (stereo unspecified)
inactive: [1] -11.7% | [2] -11.7% | [3] -19.2% | [4] -6.45% | [5] 7.45% | [6] 2.15%

O=C(O)Cc1ccc(N2N=C(c3ccccc3)CC2=O)cc1
inactive: [1] 5.3% | [2] -5.05% | [3] -13.6% | [4] 35% | [5] 22.4% | [6] -9.3%

CCCCCCCCCc1cc[n+](C2=C([O-])C3=C(C(=O)C2=O)C2c4ccccc4C3c3ccccc32)cc1
active: [3] 80.5%
inactive: [1] 43.8% | [2] 50.6% | [4] 46% | [5] 53.9% | [6] 60.3%
